The record followed here is PubChem BioAssay (NCATS).

“And” between values parts separate entries of the source, which are not always exact repeats. Identical values can stand only once. Inconclusive results are not listed. The source made the active and inactive calls. The call rests on the fitted dose curve; in most records, active means well fitted curve in the direction sought with a large enough effect; inconclusive means small, poorly fitted or top-dose-only effect, or another doubt; inactive means no such curve, though single readings can be large; an effect the other way counts as inactive or inconclusive.

Experiment [1] is described as follows: qHTS of pediatric cancer cell lines to identify multiple opportunities for drug repurposing: Primary screen for control Hh wild type fibroblast cells (AID 1347106).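 Further: series mostly up to about 46 µM; a drop in luminescence marks cytotoxicity and a rise apparent proliferation; nearly all actives have a fitted effect of over 55% in size.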 The essentials: (§1)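 Viability after 48 h compound treatment at 37C, 500-1,000 cells/well, read as ATP luminescence with CellTiter-Glo. Primary screens used 11-point (MIPE, 0.78 nM-46 µM) or 8-point (NPC, 0.59 nM-46 µM) final concentrations; follow-up screens used 11-point dilutions.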

The nature of experiment [2]: qHTS of pediatric cancer cell lines to identify multiple opportunities for drug repurposing: Primary screen for Rh41 cells (AID 1347108). Further: nearly all actives have a fitted effect of over 70% in size. Further: potency means the concentration at half of the fitted maximal effect. The method in brief: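 500-1,000 cells/well; 5 h pre-incubation 37 °C/5% CO2; compound pinned; 48 h; CellTiter-Glo, 15 min RT; luminescence. MIPE 11-pt from 0.78 nM, NPC 8-pt from 0.59 nM final. Bortezomib 2.3 µM final as positive control.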

The nature of experiment [3]: qHTS of pediatric cancer cell lines to identify multiple opportunities for drug repurposing: Confirmatory screen for NB1643 cells (AID 1347109). Further: nearly all actives have a fitted effect of over 45% in size. Further: potency means the concentration at half of the fitted maximal effect. The method in brief: as §1
Experiment [4] in a line: qHTS of pediatric cancer cell lines to identify multiple opportunities for drug repurposing: Confirmatory screen for A673 cells (AID 1347110). Further: nearly all actives have a fitted effect of over 65% in size. Further: potency means the concentration at half of the fitted maximal effect. The essentials:
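Forty-eight-hour viability assay. Follow-up compounds ran at 11-point dilutions; positive control bortezomib at 2.3 uM final, neutral control DMSO.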

Experiment [5] can be described thus: qHTS of pediatric cancer cell lines to identify multiple opportunities for drug repurposing: Confirmatory screen for SK-N-MC cells (AID 1347111).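 Further: cells exposed to compound for 48 h before the readout; nearly all actives have a fitted effect of over 70% in size.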 Further: potency means the concentration at half of the fitted maximal effect. The method in brief:
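SK-N-MC cells at 500-1,000 cells/well in growth media were pre-incubated 5 h, then exposed to compounds at 11-point dilutions for 48 h at 37 degrees C, 5% CO2. Viability was read as CellTiter-Glo luminescence.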

Experiment [6] can be described thus: qHTS of pediatric cancer cell lines to identify multiple opportunities for drug repurposing: Confirmatory screen for NB-EBc1 cells (AID 1347115). Further: nearly all actives have a fitted effect of over 45% in size. Further: potency means the concentration at half of the fitted maximal effect. The essentials:
as §1

Experiment [7] is described as follows: qHTS of pediatric cancer cell lines to identify multiple opportunities for drug repurposing: Confirmatory screen for BT-37 cells (AID 1347117). Further: nearly all actives have a fitted effect of over 55% in size. Further: potency means the concentration at half of the fitted maximal effect. The method in brief:
as §1

Experiment [8] in a line: qHTS of pediatric cancer cell lines to identify multiple opportunities for drug repurposing: Confirmatory screen for TC32 cells (AID 1347118). Further: nearly all actives have a fitted effect of over 65% in size. Further: potency means the concentration at half of the fitted maximal effect. The method in brief: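 qHTS, TC32, 48 h drug treatment, CellTiter-Glo luminescence as a proxy for metabolically active cells; primary top concentration 46 µM (MIPE 11-pt, NPC 8-pt); confirmatory 11-pt.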
Experiment [9] is described as follows: qHTS of pediatric cancer cell lines to identify multiple opportunities for drug repurposing: Confirmatory screen for MG 63 (6-TG R) cells (AID 1347119). Further: nearly all actives have a fitted effect of over 55% in size. Further: potency means the concentration at half of the fitted maximal effect. The essentials: as §1
Experiment [10] in a line: qHTS of pediatric cancer cell lines to identify multiple opportunities for drug repurposing: Confirmatory screen for Rh30 cells (AID 1347126). Further: nearly all actives have a fitted effect of over 55% in size. Further: potency means the concentration at half of the fitted maximal effect. The method in brief:
as §1

The nature of experiment [11]: qHTS of pediatric cancer cell lines to identify multiple opportunities for drug repurposing: Confirmatory screen for BT-12 cells (AID 1347112). Further: nearly all actives have a fitted effect of over 55% in size. Further: potency means the concentration at half of the fitted maximal effect. The method in brief:
as §1

Experiment [12] can be described thus: qHTS of pediatric cancer cell lines to identify multiple opportunities for drug repurposing: Confirmatory screen for DAOY cells (AID 1347114). Further: nearly all actives have a fitted effect of over 65% in size. Further: potency means the concentration at half of the fitted maximal effect. The essentials:
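Viability measured as metabolically active cells via CellTiter-Glo luminescence following 48 hours of compound exposure, 11-point dilutions in confirmatory testing. 500-1,000 cells/well plated 5 hours before dosing; controls were DMSO and 2.3 µM bortezomib.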

Experiment [13] is described as follows: qHTS of pediatric cancer cell lines to identify multiple opportunities for drug repurposing: Confirmatory screen for U-2 OS cells (AID 1347122). Further: nearly all actives have a fitted effect of over 65% in size. Further: potency means the concentration at half of the fitted maximal effect. The essentials:
as §1

Experiment [14] is described as follows: qHTS of pediatric cancer cell lines to identify multiple opportunities for drug repurposing: Confirmatory screen for Rh41 cells (AID 1347123).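 Further: 48 h compound exposure; nearly all actives have a fitted effect of over 60% in size.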 Further: potency means the concentration at half of the fitted maximal effect. The essentials:
as §1

The nature of experiment [15]: qHTS of pediatric cancer cell lines to identify multiple opportunities for drug repurposing: Confirmatory screen for RD cells (AID 1347124). Further: potency means the concentration at half of the fitted maximal effect. The method in brief:
as §1

The nature of experiment [16]: qHTS of pediatric cancer cell lines to identify multiple opportunities for drug repurposing: Confirmatory screen for Rh18 cells (AID 1347125). Further: nearly all actives have a fitted effect of over 55% in size. Further: potency means the concentration at half of the fitted maximal effect. The method in brief:
as §1

The nature of experiment [17]: qHTS of pediatric cancer cell lines to identify multiple opportunities for drug repurposing: Confirmatory screen for Saos-2 cells (AID 1347127). Further: nearly all actives have a fitted effect of over 60% in size. Further: potency means the concentration at half of the fitted maximal effect. The essentials:
as §1

A short description of experiment [18]: qHTS of pediatric cancer cell lines to identify multiple opportunities for drug repurposing: Confirmatory screen for OHS-50 cells (AID 1347128). Further: potency means the concentration at half of the fitted maximal effect. The essentials: as §1
A short description of experiment [19]: qHTS of pediatric cancer cell lines to identify multiple opportunities for drug repurposing: Primary screen for Rh30 cells (AID 1347107). Further: series mostly up to about 46 µM; nearly all actives have a fitted effect of over 75% in size. The essentials: as §1
A short description of experiment [20]: qHTS of pediatric cancer cell lines to identify multiple opportunities for drug repurposing: Confirmatory screen for control Hh wild type fibroblast cells (AID 1347121). Further: nearly all actives have a fitted effect of over 70% in size. The method in brief: as §1

`O=C(O)c1cccnc1Nc1cccc(C(F)(F)F)c1`: the Potency entry in experiment [1] and in experiment [2] was “inactive” throughout.
As to `Cc1cc(C2CCCCC2)n(O)c(=O)c1`, the Potency in experiment [3] is 14.7 µM (active); in experiment [4], 11.7 µM (active); in experiment [5] it was 5.22 µM (active); in [6] it was 16.5 µM (active); in experiment [7], 2.33 µM (active); in experiment [8], 4.65 µM (active). For the same molecule, the results for the Potency in [9] and in experiment [10] were 20.8 µM (active) and 8.27 µM (active), respectively.
On to `CCN(CC)CCOc1ccc(Nc2ncc3cc(-c4c(Cl)cccc4Cl)c(=O)n(C)c3n2)cc1`, for which the Potency in [2] was 1.87 µM (active); in experiment [3], 9.27 µM (active); in experiment [4], 0.185 µM (active); in experiment [5], 0.293 µM (active); in [11] it was 11.7 µM (active); in [12] it was 1.65 µM (active). Also, the Potency in [6] was 18.5 µM (active); in experiment [7], 4.65 µM (active); in experiment [8], 2.61 µM (active); in [9] it was 0.261 µM (active); in [13] it was 0.657 µM (active); in [14] it was 9.27 µM (active). Also, the Potency in experiment [15] is 2.33 µM (active); in experiment [16], 14.7 µM (active); in experiment [10] it was 7.37 µM (active); in experiment [17] it was 1.47 µM (active); in experiment [18], 1.31 µM (active).
With `Cc1nc(Nc2ncc(C(=O)Nc3c(C)cccc3Cl)s2)cc(N2CCN(CCO)CC2)n1`, the Potency entry in experiment [19], in experiment [2], in [6], in experiment [8], in [20] and in experiment [15] was “inactive” in each case. In addition, the Potency result in [17] and in experiment [18] was “inactive” each time. Further, the Potency is 20.8 µM (active) in experiment [4]; 6.57 µM (active) in experiment [11]; 16.5 µM (active) in [12]; 3.29 µM (active) in experiment [13]; 2.61 µM (active) in experiment [14]; 0.208 µM (active) in [16]. Further, in experiment [10], the Potency was 0.414 µM (active).
For the molecule `C[C@H](Cc1ccc(O)c(O)c1)[C@@H](C)Cc1ccc(O)c(O)c1`, the Potency result in experiment [1] is “inactive”. For the same molecule, the Potency in experiment [2] is 11.8 µM (active).
For `CN(C)C(=O)COC(=O)Cc1ccc(OC(=O)c2ccc(N=C(N)N)cc2)cc1`, the Potency entry in [19] and in [2] was “inactive” in each case.
Turning to `S=c1nc[nH]c2nc[nH]c12`, the Potency entry in experiment [1] and in experiment [2] was “inactive” in each case.
Turning to `CCOc1cc(CC(=O)N[C@@H](CC(C)C)c2ccccc2N2CCCCC2)ccc1C(=O)O`, the Potency entry in experiment [1], in experiment [2], in [3], in experiment [11], in experiment [12] and in [7] was “inactive” in each case. The Potency result in [8], in [20], in experiment [13], in experiment [14], in experiment [15] and in [16] was “inactive” throughout. The Potency result in experiment [10], in experiment [17] and in experiment [18] was “inactive” throughout.
With `Clc1ccc(C(Cn2ccnc2)OCc2ccc(Sc3ccccc3)cc2)c(Cl)c1` (stereo not drawn), the Potency result in experiment [1], in [2] and in experiment [16] was “inactive” each time. In addition, the Potency is 1.17 µM (active) in experiment [4]; 18.5 µM (active) in experiment [5]; 29.3 µM (active) in experiment [11]; 18.5 µM (active) in [12]; 26.1 µM (active) in [7]; 10.4 µM (active) in experiment [8]. Also, in [13], the Potency is 18.5 µM (active).
For `NCCCCNCCCN`, in experiment [19], the Potency result is “inactive”. Further, the Potency in [2] was 23.5 µM (active).
For `Nc1cccc2c1CN(C1CCC(=O)NC1=O)C2=O` (stereo not drawn), the Potency entry in [1] and in experiment [2] was “inactive” throughout.
On to `CCN(CCO)CCCC(C)Nc1ccnc2cc(Cl)ccc12` (stereo not drawn), for which the Potency result in [1], in [2], in experiment [3], in experiment [4], in experiment [5] and in [11] was “inactive” in each case. Moreover, the Potency entry in [12], in [6], in experiment [7], in experiment [8], in [9] and in [20] was “inactive” throughout. Further, the Potency result in experiment [13], in experiment [14], in [15], in [16], in [10] and in experiment [17] was “inactive” in each case. Also, the Potency entry in experiment [18] was “inactive”.
Turning to `C[C@]12CCC(=O)C=C1CC[C@@H]1[C@H]2[C@@H](O)C[C@@]2(C)[C@H]1CC[C@]2(O)C(=O)CO`, the Potency result in experiment [1], in [2], in experiment [3], in experiment [4], in [11] and in [12] was “inactive” each time. In addition, the Potency entry in [6], in experiment [9], in [20], in [13], in [14] and in [15] was “inactive” each time. Moreover, the Potency entry in [16], in [17] and in [18] was “inactive” in each case.
`CC[C@]1(O)C[C@H]2CN(CCc3c([nH]c4ccccc34)[C@@](C(=O)OC)(c3cc4c(cc3OC)N(C=O)[C@H]3[C@@](O)(C(=O)OC)[C@H](OC(C)=O)[C@]5(CC)C=CCN6CC[C@]43[C@@H]65)C2)C1`: the Potency result in experiment [1], in experiment [2], in experiment [20] and in [16] was “inactive” each time. Also, the Potency in experiment [3] was 10.4 nM (active) and 1.04 µM (active); in experiment [4], 14.7 nM (active) and 18.5 nM (active); in [5], 23.3 nM (active) and 104 nM (active); in experiment [11], 36.9 nM (active) and 208 nM (active); in [12], 82.7 nM (active) and 92.8 nM (active); in experiment [6] it was 827 nM (active) and 4.14 µM (active). Further, the Potency in experiment [7] was 14.7 nM (active) and 131 nM (active); in [8] it was 26.1 nM (active) and 117 nM (active); in experiment [9], 46.5 nM (active) and 329 nM (active); in experiment [13], 414 nM (active) and 585 nM (active); in experiment [14] it was 23.3 nM (active) and 18.5 nM (active); in experiment [15] it was 52.2 nM (active) and 147 nM (active). Also, in experiment [17], the Potency is 8.3 nM (active) and 165 nM (active).
Consider `Clc1ccc2c(N3CCN(CCCN4CCN(c5ccnc6cc(Cl)ccc56)CC4)CC3)ccnc2c1`, for which the Potency entry in experiment [1] and in [2] was “inactive” in each case.
Consider `C[C@@H](N)C1CCC(C(=O)Nc2ccncc2)CC1` (stereo partly drawn), for which the Potency result in experiment [1] and in [2] was “inactive” throughout.
With `CC1(C)C(=O)N(CCN2CCC(C(=O)c3ccc(F)cc3)CC2)c2ccccc21`, the Potency result in experiment [1], in [2], in experiment [12], in experiment [7], in [9] and in [20] was “inactive” in each case. Also, the Potency entry in [15], in experiment [16], in experiment [10] and in experiment [17] was “inactive” in each case. The values for the Potency in experiment [5] and in experiment [8] were 3.29 µM (active) and 7.37 µM (active), respectively.
On to `Cc1nc(-c2ccc(OCC(C)C)c(C#N)c2)sc1C(=O)O`, for which the Potency result in experiment [1] and in experiment [2] was “inactive” in each case.
As to `N=C(N)c1ccc2cc(OC(=O)c3ccc(N=C(N)N)cc3)ccc2c1`, the Potency result in experiment [1] and in experiment [2] was “inactive” each time.
